Reference: PubChem BioAssay (Tox21)
Several values for one entry are separate records, joined by “and”; a condition that tells them apart may be missing. Equal values may be shown once. Inconclusive results are not listed. Where a structure was tested more than once in an assay, its records may differ in their call. Activity calls are given as the source filed them. Calls follow the shape of the dose curve; as a rule, active = well fitted curve in the direction sought with a large enough effect in the repeat runs; inconclusive = weak or mixed curves; inactive = no such curve, though single readings can be large; an effect the other way counts as inactive or inconclusive.

Columns and labels:
[1] = Human pregnane X receptor (PXR) small molecule agonists, qHTS cell viability counter screen (AID 1346977); also: nearly all actives have a fitted effect of over 50% in size; also: potency is read from the fitted curve at half-maximal effect
Summary of the method: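 Measures live-cell protease fluorescence (CellTiter-Fluor) in PXR-Luc HepG2 cells treated 24hr with compounds at 37C. Cells had 5hr to attach before pin transfer of DMSO solutions.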

[2] = Caspase-3/7 induction in HepG2 cells by small molecules, qHTS assay (AID 1346978); also: nearly all actives have a fitted effect of over 15% in size; also: potency is read from the fitted curve at half-maximal effect
Summary of the method: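 Wild-type HepG2 cells (2,000/well) were settled 5 h at 37 C, 5% CO2, then exposed to compounds in DMSO for 17 h. Caspase-3/7 activity was read by luminescence 30 min after adding Caspase-Glo 3/7 reagent at room temperature.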

[3] = Caspase-3/7 induction in CHO-K1 cells by small molecules, qHTS assay (AID 1346980); also: nearly all actives have a fitted effect of over 15% in size; also: potency is read from the fitted curve at half-maximal effect
Summary of the method: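 Wild-type cells were seeded at 1,500 per well and settled 5 hr at 37 C, 5% CO2, then exposed to DMSO-dissolved compounds for 17 hr. Caspase-Glo 3/7 reagent was added, and luminescence was read after 30min at room temperature.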

[4] = Caspase-3/7 induction in HepG2 cells by small molecules, qHTS cell viability counter screen (AID 1346981); also: nearly all actives have a fitted effect of over 30% in size; also: potency is read from the fitted curve at half-maximal effect
Summary of the method: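 Viability determined by CellTiter-Fluor fluorescence in HepG2 wells also used for the luminescent Caspase-Glo 3/7 read. Compounds were present for 16 hr at 37 C, 5% CO2 before reagent addition.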

[5] = biological target: Cytochrome P450 2D6 (Homo sapiens) (UniProt P10635); assay: Cytochrome P450 Family 2 Subfamily D Member 6 (CYP2D6) small molecule antagonists: luciferase reporter qHTS assay (AID 1671196); also: nearly all actives have a fitted effect of over 50% in size; also: potency is read from the fitted curve at half-maximal effect
Summary of the method: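 Each well received CYP2D6 with its proluciferin substrate and chemical, sat 10 min, then got NADPH regeneration solution for 1 h at room temperature. Luminescence in RLU served as the activity measure.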

[6] = biological target: Nuclear receptor subfamily 1 group I member 2 (Homo sapiens) (UniProt O75469); assay: Human pregnane X receptor (PXR) small molecule agonists, qHTS assay (AID 1346982); also: nearly all actives have a fitted effect of over 35% in size; also: potency is read from the fitted curve at half-maximal effect
Summary of the method: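 Compound-induced hPXR transactivation of a CYP3A4 luciferase reporter was scored in HepG2 PXR-Luc cells over 24 hr at 37 C, 5% CO2, by luminescence.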

[7] = Caspase-3/7 induction in CHO-K1 cells by small molecules, qHTS cell viability counter screen (AID 1346979); also: nearly all actives have a fitted effect of over 35% in size; also: potency is read from the fitted curve at half-maximal effect
Summary of the method: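 In the same wells as the caspase read, viability of compound-treated wild-type CHO-K1 cells was assessed using CellTiter-Fluor, added after 16hr at 37C and measured by fluorescence following 1hr further incubation.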

[8] = biological target: Nuclear receptor subfamily 1 group I member 2 (Rattus norvegicus) (UniProt Q9R1A7); assay: Rat pregnane X receptor (rPXR) activation by small molecules, qHTS assay (AID 1346983); conditions: rPXR luciferase reporter cells, One-Glo luminescence, 24 h; max activation: stronger effect = higher value; also: nearly all actives have a fitted effect of over 20% in size
Summary of the method: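 Cell-based rPXR luciferase reporter assay, 2,000 cells per well, rested 5hr at 37 C before compound addition in DMSO, then 24 hr at 37 C. One-Glo reagent was added and luminescence read after 30 min at room temperature.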

[9] = biological target: Nuclear receptor subfamily 1 group I member 2 (Homo sapiens) (UniProt O75469); assay: CYP3A4 induction through human pregnane X receptor (PXR) by small molecules, qHTS assay (AID 1346984); also: nearly all actives have a fitted effect of over 40% in size; also: potency is read from the fitted curve at half-maximal effect
Summary of the method: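 Readings come from a luciferase reporter: DPX-2 cells, which are HepG2 cotransfected with PXR and a CYP3A4-promoter construct, were exposed to test compounds for 24 h at 37C before One-Glo detection.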

[10] = biological target: Nuclear receptor subfamily 1 group I member 2 (Homo sapiens) (UniProt O75469); assay: Human pregnane X receptor (PXR) activation by small molecules, qHTS assay (AID 1346985); also: nearly all actives have a fitted effect of over 40% in size; also: potency is read from the fitted curve at half-maximal effect
Summary of the method: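 DPX-2 cells (HepG2 co-transfected with a PXR response element and a CYP3A4-promoter luciferase construct) were seeded at 2,000 per well, rested 5 hr at 37C, then exposed to DMSO-dissolved compounds for 24 hr. Activation was read as luciferase luminescence.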
% is scaled to controls: 0 for no effect and ±100 for the full control effect.

Cytochrome P450 2D6 (Homo sapiens), sequence (P10635 whole entry, looked up): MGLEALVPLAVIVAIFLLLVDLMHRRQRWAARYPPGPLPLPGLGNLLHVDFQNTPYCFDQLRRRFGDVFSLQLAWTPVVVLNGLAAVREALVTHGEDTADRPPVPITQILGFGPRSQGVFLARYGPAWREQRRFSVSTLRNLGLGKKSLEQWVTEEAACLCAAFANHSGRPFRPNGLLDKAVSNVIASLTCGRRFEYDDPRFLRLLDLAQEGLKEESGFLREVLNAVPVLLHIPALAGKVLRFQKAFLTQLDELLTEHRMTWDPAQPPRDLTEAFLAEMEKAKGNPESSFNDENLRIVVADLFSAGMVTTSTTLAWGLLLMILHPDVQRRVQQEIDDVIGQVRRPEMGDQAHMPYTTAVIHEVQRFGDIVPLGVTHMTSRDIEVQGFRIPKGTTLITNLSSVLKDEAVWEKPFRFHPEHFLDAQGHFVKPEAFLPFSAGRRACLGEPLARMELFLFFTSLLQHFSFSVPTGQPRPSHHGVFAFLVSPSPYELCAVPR
Nuclear receptor subfamily 1 group I member 2 (Rattus norvegicus), sequence (Q9R1A7 whole entry, looked up): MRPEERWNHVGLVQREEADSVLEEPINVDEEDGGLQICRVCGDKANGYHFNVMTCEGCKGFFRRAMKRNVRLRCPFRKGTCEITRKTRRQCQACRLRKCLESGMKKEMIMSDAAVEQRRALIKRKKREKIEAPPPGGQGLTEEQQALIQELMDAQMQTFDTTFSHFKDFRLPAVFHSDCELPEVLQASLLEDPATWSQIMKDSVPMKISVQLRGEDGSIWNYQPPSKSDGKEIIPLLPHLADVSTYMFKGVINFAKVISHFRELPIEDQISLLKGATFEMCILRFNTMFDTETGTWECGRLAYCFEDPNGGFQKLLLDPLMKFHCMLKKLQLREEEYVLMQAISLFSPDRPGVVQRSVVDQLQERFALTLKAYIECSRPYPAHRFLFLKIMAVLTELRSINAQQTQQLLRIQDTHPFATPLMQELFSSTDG

C=CC(=O)OCC(CO)(COC(=O)C=C)COC(=O)C=C
active: Potency [1] 17.8 µM and 21.7 µM | Potency [2] 19.4 µM and 24.3 µM | Potency [3] 2.44 µM and 6.11 µM | Potency [4] 17.3 µM and 21.7 µM | Potency [5] 40.1 µM and 63.3 µM

Fc1ccc([C@@H]2CCNC[C@H]2COc2ccc3c(c2)OCO3)cc1
active: Potency [1] 29.8 µM
inactive: Potency [2] | Potency [3] | Potency [6]

CCCCCCCCCCCCCCCCCC[N+](C)(C)Cc1ccccc1
active: Potency [1] 11 µM | Potency [7] 4.9 µM | Potency [4] 55 µM | Potency [6] 1.55 µM | Potency [5] 0.18 µM
inactive: Potency [3]

CCCCCCCCCCCCCCCC(=O)OC[C@H](O)[C@H]1OC(=O)C(O)=C1O
inactive: Potency [1] | Potency [2] | Potency [3] | Potency [4] | Potency [6] | Potency [5]

CNc1ccc(O)cc1
inactive: Potency [2] | Potency [3]
active: Potency [1] 61 µM | Potency [4] 54.4 µM | Potency [5] 12.6 µM

CCCCCCCC[P+](CCCCCCCC)(CCCCCCCC)CCCCCCCC
active: Potency [1] 2.42 µM | Potency [7] 5.42 µM | Potency [4] 13.6 µM | Potency [6] 2.42 µM | Potency [5] 0.141 µM
inactive: Potency [3]

Cc1ccc(O)c2ncccc12
inactive: Potency [3] | Potency [4] | max activation [8] -0.8% | Potency [9] | Potency [10] | Potency [5]
active: Potency [1] 5.96 µM | Potency [7] 5.31 µM | Potency [6] 3.35 µM

N=C1N=C(N)c2ccccc21
active: Potency [1] 27.3 µM | Potency [2] 54.5 µM | Potency [4] 27.3 µM | Potency [6] 24.3 µM | Potency [5] 56.4 µM

NNc1nc(-c2ccccc2)cs1
inactive: Potency [1] | Potency [2] | Potency [3]
active: Potency [6] 31.5 µM

CO[Si](CCCNc1ccccc1)(OC)OC
inactive: Potency [1] | Potency [2] | Potency [3] | Potency [4] | Potency [6] | Potency [5]

COc1cc(-c2nc(NC(=O)c3cc4cc(C)cc(C)c4n3CC(=O)O)sc2CCC2CCCCC2)c(OC)cc1Cl
inactive: Potency [5]
active: Potency [1] 31.5 µM | Potency [7] 19.9 µM | Potency [3] 56 µM | Potency [6] 28.1 µM

CN(C)c1ccc(SC#N)cc1
inactive: Potency [1] | Potency [2] | Potency [3] | Potency [4]
active: Potency [6] 9.69 µM | Potency [5] 31.7 µM

OCCCCCCCCCCCCBr
inactive: Potency [1] | Potency [2] | Potency [3] | Potency [4] | Potency [6] | Potency [5]

CC1(C)CCC(C)(C)c2cc(C(=O)Nc3ccc(C(=O)O)cc3)ccc21
inactive: Potency [1] | Potency [6] | Potency [5]
active: Potency [7] 48.6 µM

O=C(Oc1cccc2cccnc12)c1ccccc1
active: Potency [1] 3.35 µM | Potency [7] 7.5 µM
inactive: Potency [3] | max activation [8] -3.5% | Potency [9] | Potency [10] | Potency [5]

CC(C)OC(=O)c1cc2c(OCC(O)CNC(C)(C)C)cccc2[nH]1 (centres undefined)
inactive: Potency [2] | Potency [7] | Potency [3] | Potency [4]
active: Potency [5] 13.8 µM

O=C(Nc1ccc(Oc2ccc(Cl)cc2)c(Cl)c1)c1cc(I)cc(I)c1O
inactive: Potency [2] | Potency [7] | Potency [3] | max activation [8] -12.9% | Potency [5]
active: Potency [6] 26.6 µM | Potency [9] 22.4 µM | Potency [10] 22.4 µM

Nc1nc2ccccc2n1Cc1ccc(F)cc1
active: Potency [7] 23.7 µM | Potency [6] 26.6 µM | Potency [5] 0.692 µM
inactive: Potency [2] | Potency [3]

C[n+]1ccn(Cc2ccccc2)c1
active: Potency [6] 30.5 µM | Potency [5] 31.6 µM
inactive: Potency [2] | Potency [7] | Potency [3] | Potency [4]

COCCCC/C(=N\OCCN)c1ccc(C(F)(F)F)cc1
active: Potency [5] 1.95 µM
inactive: Potency [2] | Potency [7] | Potency [3] | Potency [4]

CCCCCCCCn1sc(Cl)c(Cl)c1=O
inactive: Potency [2] | Potency [3]
active: Potency [7] 2.73 µM | Potency [6] 61.1 µM | Potency [5] 28.3 µM

OCCN1CCN(CC/C=C2/c3ccccc3Sc3ccc(C(F)(F)F)cc32)CC1
inactive: Potency [6] | max activation [8] -7.9%
active: Potency [1] 29.8 µM | Potency [4] 33.5 µM | Potency [5] 6.92 µM

Nc1ccc(N)c2ccccc12
inactive: Potency [3]
active: Potency [1] 24.3 µM | Potency [7] 30.6 µM | Potency [6] 8.63 µM | Potency [5] 3.99 µM

CCCCCCCCOC(=O)c1ccc(O)cc1
active: Potency [2] 27.3 µM | Potency [7] 24.3 µM | Potency [5] 56.2 µM and 39.9 µM
30.5 µM (active) and inactive: Potency [6]
inactive: Potency [3] | Potency [4]

CCCC(C)c1ccccc1O (centres undefined)
inactive: Potency [1] | Potency [3] | Potency [4] | Potency [6] | Potency [5]
